Screening results deposited in PubChem BioAssay by several laboratories.
Sampled rows, rich in hits. Any-hit rate of the full collection: about 2.9%.
Smad3 inh: Smad3/FoxH1 peptide binding inhibitors, primary screen, biochemical, TR-FRET; TR-FRET Smad3/Dy647-FoxH1 peptide binding, europium anti-His; inhibition, % at 25 µM; 88,000 compounds, 0.29% hits; AID 630, 2007;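 active means compounds that reduce the energy-transfer binding signal between the protein and its labelled peptide by more than half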;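 further: 0% = Smad3 plus labelled peptide maximal FRET and 100% = peptide-only background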
MRP resist rev: reversal of MRP1-mediated doxorubicin resistance, primary screen, H69AR cells, doxorubicin co-treatment; H69AR cells + 2 uM doxorubicin, CellTiter-Glo, 72 h; differential viability (reversal), % at 10 µM; 85,000 compounds, 0.04% hits;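 active means viability drop by adding the cancer drug above about 55%, with treated viability meeting a 40% cutoff, limit read from the data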;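 further: viability without doxorubicin minus viability with 2 µM doxorubicin for each compound; larger differential means the compound sensitizes cells more to doxorubicin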
ERb coact inh: inhibitors of ERβ-SRC1 coactivator interaction, primary screen, biochemical, TR-FRET, ERβ LBD, SRC-1 peptide. TR-FRET ER-beta LBD / SRC1-Cy5 peptide binding; receptor agonist-loaded with 1 µM estradiol. Estrogen receptor beta (Homo sapiens), Q92731. AID 633, 2007. 86,000 compounds, 1.3% hits. inhibition, % at 25.6 µM;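 active means compounds whose percent inhibition of the receptor-coactivator binding signal exceeds about 50% in the single-dose screen, limit read from the data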;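 further: 0% = receptor plus peptide wells without compound and 100% = peptide-only wells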
ERa coact inh: ERα–SRC-1 coactivator interaction inhibitors, primary screen, biochemical, TR-FRET, ERα LBD, estradiol-bound; inhibition, % at 25.6 µM; Estrogen receptor (Homo sapiens), P03372; 86,000 compounds, 1.7% hits; TR-FRET ER-alpha LBD / SRC-1 peptide; in the data active means inhibition above about 50%;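 further: 0% = receptor plus peptide control and 100% = peptide only without receptor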
Target sequence (P03372 whole entry, looked up, the tested form may be a part): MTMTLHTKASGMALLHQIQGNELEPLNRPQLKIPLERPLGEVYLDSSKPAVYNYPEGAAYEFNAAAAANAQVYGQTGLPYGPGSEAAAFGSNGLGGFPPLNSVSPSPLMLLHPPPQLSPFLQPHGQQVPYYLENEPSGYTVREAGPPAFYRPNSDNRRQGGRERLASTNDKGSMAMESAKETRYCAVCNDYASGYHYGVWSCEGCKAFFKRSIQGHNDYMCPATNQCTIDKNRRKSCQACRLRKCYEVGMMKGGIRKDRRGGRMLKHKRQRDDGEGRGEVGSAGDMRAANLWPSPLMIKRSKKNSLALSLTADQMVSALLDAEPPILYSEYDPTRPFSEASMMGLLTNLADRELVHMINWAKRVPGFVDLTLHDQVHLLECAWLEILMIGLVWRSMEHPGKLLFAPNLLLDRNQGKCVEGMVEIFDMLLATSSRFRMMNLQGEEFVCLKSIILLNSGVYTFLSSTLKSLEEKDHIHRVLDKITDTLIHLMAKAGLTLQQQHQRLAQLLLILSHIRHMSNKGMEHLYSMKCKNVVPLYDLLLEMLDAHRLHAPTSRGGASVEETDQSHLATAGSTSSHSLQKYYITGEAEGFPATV
MRP-1 activ: H69AR viability gain despite doxorubicin, primary screen, MRP-1 activator project, H69AR cells, CellTiter-Glo; viability rescue; viability increase, % at 10 µM; 140,000 compounds, 0.61% hits;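 active means viability gain under doxorubicin at or above a set limit, the compound median plus 3 SD, cut at about 4.7% in these data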;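 further: MRP-1 overexpressing cells given doxorubicin 25 µM after compound pretreatment; 18-22 h compound pretreatment then 72 h with doxorubicin before readout; 0% = doxorubicin-only wells and 100% = vehicle-treated cells without doxorubicin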
ERa coact pot: enhancers of ERα–SRC-1 coactivator binding, primary screen, biochemical, TR-FRET, ERα LBD, low estradiol | TR-FRET ERalpha-LBD/SRC-Cy5 coactivator binding, 2 h; 100 = basal binding, no effect | coactivator binding (% of control), % at 25.6 µM | 86,000 compounds, 1.3% hits | Estrogen receptor (Homo sapiens), P03372; in the data active means activity above about 200%;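 further: binding measured in presence of low estradiol as agonist stimulus; 0% = peptide alone without receptor and 100% = receptor with peptide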
Active calls of the source: *; . = not tested or not shown; [ ] = remark or other dose.

SMILES	Smad3 inh	MRP resist rev	ERb coact inh	ERa coact inh	MRP-1 activ	ERa coact pot
O=C(Nc1nc(COc2ccccc2)cs1)c1ccccc1F	.	.	.	.	5.3*	.
COc1cccc2[nH]c3c(N4CCN(Cc5ccc6c(c5)OCO6)CC4)ncnc3c12	8.0	-6.5	2.5	3.8	-2.2	94.6
Cc1nn(C)c(C)c1CN(C)C(=O)c1cnn2c1NC(c1ccccc1)CC2C(F)(F)F (centres undefined)	11.1	5.1	55.8*	3.7	-0.7	100.0
Cn1c(=O)c2ncn(CC(=O)Nc3ccc4oc(-c5cccc6ccccc56)nc4c3)c2n(C)c1=O	-1.4	-5.2	36.5	74.9*[fluorescence artefact?]	.	43.9
Cc1cc(C)cc(OC(=O)CCN2C(=O)c3ccccc3C2=O)c1	17.4	-1.6	-2.5	1.2	-3.5	99.9
CCNc1ccc(Br)cc(C(=O)/C=C/c2ccccc2Cl)c1=O	9.9	-1.1	74.1*[fluorescence artefact?]	80.4*	.	93.9
Cc1ccc(C(=O)CN2CCC(NC(=O)C3CCCCC3)CC2)cc1	-2.6	7.4	1.4	6.9	-2.4	604.7*[fluorescence artefact?]
O=C(CP(=O)(c1ccccc1)c1ccccc1)Nn1cnnc1	.	.	.	.	0.3	.
COc1cccc2c1C(=N)c1c(O)c3c(c(O)c1C2=O)C[C@](O)(C(C)=O)C[C@@H]3O[C@@H]1C[C@H](N)[C@@H](O)[C@H](C)O1	8.5	.	.	.	.	.
O=C1CC(c2nc3ccccc3[nH]2)CN1c1cccc(C(F)(F)F)c1 (centres undefined)	0.5	6.2	-16.1	-5.5	7.7*	102.5
COCCNC(=O)C(C)Oc1ccc(Cl)cc1Cl (centres undefined)	.	.	.	.	-2.2	.
Cc1ccc(OCCN2CCN(C(=O)CCC(=O)Nc3nnc(C)s3)CC2)cc1	8.1	8.1	-1.5	-4.5	7.8*	120.9
COc1ccc(CCNC(=O)CSc2nnnn2-c2ccccc2OC)cc1OC	9.1	9.2	-0.3	2.2	-1.8	116.6
O=C(O)C1CC2(C1)CC(C(=O)O)C2 (centres undefined)	-1.0	.	.	.	.	.
O=C(NCCCCCCNC(=O)c1ccc(Br)s1)c1ccc(Br)s1	-54.9	-12.1	58.5*[fluorescence artefact?]	82.4*[fluorescence artefact?]	-3.2	416.9*
Cc1cccc(-n2c(SCc3cc(=O)n4c(C)cccc4n3)nc3[nH]ncc3c2=O)c1	9.3	-12.6	53.1*	-5.9	-0.6	82.1
COc1ccc(C(=O)NCc2ccc(-c3nc4ccccc4s3)cc2)cc1	.	.	.	.	7.5*	.
Cn1c(=O)c2c(ncn2CCCc2ccccc2)n(C)c1=O	-7.6	4.1	-16.6	-19.7	-0.8	222.2*
N[C@@H](CSCc1ccc(I)cc1)C(=O)O	-3.7	.	.	.	.	.
CCN(CC)S(=O)(=O)c1ccc(/C=C/C(=O)Nc2cccc(F)c2)cc1	.	.	.	.	-1.7	.
C[Si](C)(c1ccc(C(=O)O)cc1)c1ccc(C(=O)O)cc1	9.0	.	.	.	.	.
CCCCNC(=O)C1C2C=CC(C2)C1C(=O)O (centres undefined)	.	.	.	.	-0.1	.
COCC(=O)N(C)C1(c2nnnn2CCOC(=O)Nc2cccc3ccccc23)CCCC1	-3.5	-7.1	61.4*[fluorescence artefact?]	19.2	-2.4	76.6
COc1ccc(-c2nc(N)ncc2Oc2ccccc2Br)c(O)c1	6.0	-16.2	35.8	24.0	-0.7	240.6*[fluorescence artefact?]
CC(C)c1nnc(NC(=O)CCC(=O)NCc2ccc3c(c2)OCO3)s1	-0.2	-8.2	16.9	-3.5	-1.3	109.1
SMILES	Smad3 inh	MRP resist rev	ERb coact inh	ERa coact inh	MRP-1 activ	ERa coact pot
CC(NC(=O)C1CCCC1)c1ccc2c(c1)OCCO2 (centres undefined)	-14.5	9.8	-10.1	-2.0	-1.5	106.4
O=[N+]([O-])c1ccc(CSCc2ccc(Cl)cc2)cc1	4.0	.	.	.	.	.
CC(C)Cn1c2c(c(O)c(C(=O)Nc3nccs3)c1=O)CCCC2	7.8	-12.9	-8.5	-4.0	5.7*	91.5
Cc1c(N=C2SCC(=O)N2/N=C/c2ccccc2)c(=O)n(-c2ccccc2)n1C	.	.	.	.	-0.7	.
CCOC(=O)c1sc2nc(CC(=O)OC)nc(NCc3ccc(Cl)cc3)c2c1C	6.2	18.9	7.7	36.9	-1.6	339.2*[fluorescence artefact?]
CN(C)c1ccc(NC(=O)Cn2cc3c(n2)CCCC3)cc1	-1.8	-23.4	95.0*[fluorescence artefact?]	85.3*[fluorescence artefact?]	-4.2	16.1
COc1ccc2cc3c(N)nn(C(=O)Cc4ccc(Cl)cc4)c3nc2c1	1.0	-24.7	46.1	60.0*	-2.5	76.9
CSc1nc2ccc3nc(NC(=O)c4cccs4)sc3c2s1	-6.5	18.9	79.3*[fluorescence artefact?]	69.4*[fluorescence artefact?]	-3.1	182.3
C[C@@]12CC[C@@H]3[C@H](CCC4=CC(=O)CC[C@]43C)[C@H]1CC[C@H]2C(=O)Cn1cnc2c(=S)nc[nH]c21	11.9	.	.	.	.	.
CCOC(=O)c1cc2c(=O)n3cccc(C)c3nc2n(Cc2ccco2)c1=NC(=O)c1cccnc1	10.2	-2.9	58.2*[fluorescence artefact?]	55.2*[fluorescence artefact?]	-1.0	64.1
Cc1nc(N)c(C#N)c(-c2ccccc2)c1C	2.8	-1.4	2.1	-1.1	-3.5	114.7
COc1cccc2[nH]c3c(N4CCC(C)CC4)ncnc3c12	3.3	-6.2	50.3*[fluorescence artefact?]	37.4	-0.8	60.9
N#Cc1nc(COc2ccc(F)cc2)oc1N1CCCC1	5.4	-2.2	-4.7	6.2	4.8*	98.2
COc1ccc(C2NC(=S)NC(O)(C(F)(F)F)C2C(=O)c2cccs2)cc1 (centres undefined)	.	.	.	.	-2.1	.
CCOC(=O)c1cnn(-c2cc(Oc3ccccc3)ncn2)c1N	.	.	.	.	-0.3	.
O=C(Nc1ccc2c(c1)OCO2)c1cc2ncc(Br)cn2n1	9.4	-6.3	66.8*[fluorescence artefact?]	77.5*[fluorescence artefact?]	-2.8	71.1
Clc1ccc(OCc2nnc(SCc3nc4ccccc4[nH]3)n2Cc2ccco2)cc1	6.4	-2.2	5.2	9.8	-0.8	71.9
Cc1ccc(F)c(NC=C2C(=O)OC(C)(C)OC2=O)c1	-9.4	-7.8	3.7	-2.0	0.9	105.8
CCN(CCO)C[C@@H]1CCC[C@@H]2CCCC[C@H]21	0.0	.	.	.	.	.
CCN(CC)c1cc2nc(C)n(Cc3ccccc3)c(=O)c2cc1NC(=O)C1CC1	14.2	-6.5	-9.6	-12.9	4.8*	102.2
COc1ccc(-c2c(C#N)c(SCC(=O)Nc3ccccc3)nc3c2CCCC3)cc1	-1.6	8.8	28.2	13.8	.	146.9
COc1ccc(-c2cc3nc(-c4ccccc4)cc(N4CCC5(CC4)OCCO5)n3n2)cc1	21.4	1.6	21.2	-7.2	9.0*	267.1*[fluorescence artefact?]
CCc1noc(C)c1C(=O)Nc1ncc(C)s1	-2.1	21.0	-8.4	-11.5	0.1	103.0
CSCC[C@H](Nc1ncnc2sc(C)c(C)c12)C(=O)O	15.2	-2.5	-1.1	1.9	-2.8	99.4
